From PubChem
In the library only some 5.7% were active in any assay of this set; here they are far more common.
GRIN3A LBD mod – modulates the human NR3A ligand-binding domain; NR3A LBD differential scanning fluorimetry, Tm shift; 0% = protein alone, 100% = glycine-bound protein; Tm shift relative to glycine control, % at 25 µM; 340,000 compounds, 2.5% hits;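 active = melting temperature shift of at least 10% of the positive control shift, at one fixed dose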
FAS-TE inh – inhibitors of human fatty acid synthase thioesterase domain. P49327. recombinant FAS-TE, OMFH fluorogenic substrate, fluorescence endpoint. inhibition, % at 15 µM. 360,000 compounds, 0.67% hits. AID 602261;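 active = compounds whose normalised, plate-corrected inhibition of enzyme fluorescence in the single-dose primary screen is 50% or more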
rCAG RNA binder – r(CAG) repeat RNA binding; TO-PRO-1 dye displacement fluorescence; inhibition, % at 3 µM; 370,000 compounds, 1.3% hits; AID 651821;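 active = inhibition above the plate cutoff, the mean of all test compounds on that plate plus 3 SD, cut at about 35% in these data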;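 note: higher means more dye released from RNA so lower well fluorescence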
MPTP block – blocks calcium-induced mitochondrial swelling; isolated mouse mitochondria, Ca2+ swelling absorbance, 30 min; inhibition, % at 10 µM; 360,000 compounds, 1.4% hits; AID 602449;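 active = inhibition of 50% or more, scaled per plate between neutral and stimulator controls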
Myeloid diff MLP – compounds promoting myeloid differentiation. ER-HoxA9 myeloid progenitors, lysozyme-GFP differentiation, flow cytometry. calls only at 10 µM. 360,000 compounds, 1% hits. AID 624256;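 active = normalized GFP-positive differentiation at or above the plate's own cutoff, the solvent-only control mean plus 3 SD; inconclusive = no clear call, values can overlap the other calls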;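 note: cells exposed to compound for four days before flow analysis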
Rh123 counter – membrane potential counter-screen of mitochondrial pore inhibitors | shares compounds with MPTP block | isolated mitochondria, Rhodamine 123 fluorescence | inhibition, % at 10 µM | 5,000 compounds, 78% hits | AID 624504; in the data active = inhibition above about 22%
MPTP abs DR – dose response confirmation of mitochondrial permeability transition pore inhibitors | shares compounds with MPTP block | isolated mitochondria swelling, absorbance | IC50, µM | 780 compounds, 58% hits; in the data active = IC50 below about 20 µM
MPTP counter DR – counter-screen for mitochondrial permeability transition pore inhibitors, dose response; shares compounds with MPTP block; AID 651564; isolated mitochondria counterscreen, fluorescence read-out; 780 compounds, 49% hits; IC50, µM; in the data active = IC50 below about 80 µM
Myeloid diff – compounds promoting myeloid differentiation | AID 651706 | ER-HoxA9 myeloid progenitors, GFP/Mac1 double-positive flow | shares compounds with Myeloid diff MLP | calls only | 2,300 compounds, 2% hits;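 active = share of green or green-and-red cells above 9 and 9% in run 1 or 4 and 3% in run 2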
GFP autofluor – compound fluorescence in myeloid differentiation counter-screen. fluorescence response, % (test concentration not listed). AID 651707. shares compounds with Myeloid diff MLP. 2,300 compounds, 7.4% hits. ER-HoxA9 myeloid progenitors, no estrogen, GFP autofluorescence flow cytometry; vehicle wells 0%, positive control 100%;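 active = over 5% cells positive for green fluorescent reporter, or over 2% positive for both it and APC stain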
rCAG bind conf – r(CAG) RNA repeat binding, confirmation. inhibition, % at 3 µM. shares compounds with rCAG RNA binder. TO-PRO-1 dye displacement fluorescence. AID 652065. 4,300 compounds, 70% hits;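 active = inhibition above a per-plate cutoff, the mean inhibition of sample wells plus 3 SD, cut at about 35% in these data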;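 note: loss of TO-PRO-1 fluorescence as compound displaces dye from 1x1 AA loop RNA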
dCAG dye counter – disrupts DNA CAG TO-PRO-1 complex, flagging rCAG hits. inhibition, % at 3 µM. 4,300 compounds, 94% hits. d(CAG) DNA oligo TO-PRO-1 dye displacement, fluorescence. shares compounds with rCAG RNA binder;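 active = inhibition above its plate's cutoff, the mean test-well inhibition plus 3 SD, cut at about 4.8% in these data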;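 note: hits displace the dye from DNA and so lower well fluorescence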
dCAG dye DR – disrupts DNA CAG TO-PRO-1 complex in dose response; 250 compounds, 20% hits; DNA CAG/GTC duplex TO-PRO-1 dye displacement fluorescence; IC50, µM; shares compounds with rCAG RNA binder; in the data active = IC50 below about 10 µM
Large screens that a line does not name were inactive (follow-up assays come after a bar, where shown).

CNc1ccc2oc(C[C@H]3O[C@@]4(CC[C@H]3C)O[C@H]([C@H](C)C(=O)c3ccc[nH]3)[C@H](C)C[C@H]4C)nc2c1C(=O)O	rCAG RNA binder 79, MPTP block 96, Myeloid diff MLP inconclusive | Rh123 counter inactive | rCAG bind conf 38 | dCAG dye counter 7.3
CCCCCSc1cc(OC)c(CCN)cc1OC	MPTP block 97, Myeloid diff MLP inconclusive | Rh123 counter inactive | MPTP abs DR 3.4 | MPTP counter DR 77
CN1CCc2nc(SCc3cccc(Br)c3)c(C#N)cc2C1	none
CNP1(NC)=NC(C(F)(F)F)=NC(C(F)(F)F)=N1	none
OC1(c2ccc(Cl)cc2)CCN(Cc2c[nH]c3ccccc23)CC1	MPTP block 94 | Rh123 counter inactive | MPTP abs DR 5.3 | MPTP counter DR inactive
O=C1NC(=O)N(c2ccccc2)C(=O)/C1=C/C=C/c1ccco1	none
Cc1c(NP(=O)(C(C)(C)C)C(C)(C)C)c(=O)n(-c2ccccc2)n1C	none
Cc1cc(OC(=O)c2cccs2)c2c3c(c(=O)oc2c1)CCCC3	MPTP block 68 | Rh123 counter 86
CC1CCCCN1C(=O)c1ccc(N2CC3CC(C2)c2cccc(=O)n2C3)c([N+](=O)[O-])c1 (stereo not drawn)	none
O=C1CC(N2CCC(n3c(=O)[nH]c4ccccc43)CC2)C(=O)N1c1ccc(F)cc1 (stereo not drawn)	none
COc1ccc(N2CCN(CCCN)CC2)cc1	MPTP block 70 | Rh123 counter inactive | MPTP abs DR inactive | MPTP counter DR inactive
O=C(CNC(=O)c1ccc(Cl)cc1)Nc1ccc(Br)cc1C(=O)c1ccccc1	MPTP block 50 | Rh123 counter 67
COc1ccc(CNCCc2c[nH]c3ccccc23)c(OC)c1OC	none
COc1ccc(C=O)cc1O	none
Nc1c2c(nc3sc4c(c13)CCCC4)CCCC2	MPTP block 55 | Rh123 counter 80
NCCCN1CCN(c2ccccc2)CC1	none
CCCCCCCSc1cc(OC)c(CCN(C)C)cc1OC	MPTP block 103 | Rh123 counter inactive
CC(C)(C)c1ccc(CSc2cnn(C(C)(C)C)c(=O)c2Cl)cc1	MPTP block 92 | Rh123 counter 85
CC(=O)N1CCN(CC(=O)Nc2ccc(C#N)c(Cl)c2)CC1	none
O=C(Nc1cccc(C(F)(F)F)c1)OC1CN2CCC1CC2 (stereo not drawn)	none
C=CCn1c(O)c(C(CC)=NCc2ccc3c(c2)OCO3)c(=O)[nH]c1=O	none
CCN(CC)S(=O)(=O)c1ccc(C)c(NCC(=O)Nc2ccc(C#N)c(Cl)c2)c1	MPTP block 77, Myeloid diff MLP active | Rh123 counter 87 | Myeloid diff inactive | GFP autofluor inactive
CN1C(=O)/C(=C\c2ccc(N3CCCCCC3)cc2)C(=O)NC1=S	MPTP block 71 | Rh123 counter inactive | MPTP abs DR inactive | MPTP counter DR 57
CNCC[C@H](Oc1cccc2ccccc12)c1cccs1	MPTP block 94 | Rh123 counter inactive | MPTP abs DR 3.9 | MPTP counter DR 68 | Myeloid diff inactive | GFP autofluor inactive
CCC(C)N1C(=O)/C(=C\c2ccc(N3CCCCCC3)cc2)C(=O)NC1=S (stereo not drawn)	none
Cc1cc(OC(=O)c2ccco2)c2c3c(c(=O)oc2c1)CCCC3	MPTP block 104 | Rh123 counter 87
CCOP(=O)(OCC)C(NC(=O)CC(C)C)C(Cl)(Cl)Cl (stereo not drawn)	none
COC(=O)C1=C(c2cc3ccccc3o2)C[C@@H]2CC[C@H]1N2C(=O)N1CCOCC1	none
CCOC(=O)c1ccc(N=C(CC)c2c(O)n(C)c(=O)n(C)c2=O)cc1	MPTP block 90 | Rh123 counter inactive | MPTP abs DR 2.1 | MPTP counter DR 23
CC(C)NS(=O)(=O)c1ccc(OCC(=O)N2CCN(Cc3ccc4c(c3)OCO4)CC2)c(Cl)c1	FAS-TE inh 50, MPTP block 54 | Rh123 counter 32
N#CC1c2ccccc2C=CN1C(=O)c1ccc(N(CCCl)CCCl)cc1 (stereo not drawn)	none (no result: GRIN3A LBD mod)
CN(C)c1ccc(/C=C/C=C2/C(=O)NC(=O)N(c3ccccc3)C2=O)cc1	MPTP block 51, Myeloid diff MLP inconclusive | Rh123 counter inactive
CN(Cc1cccc(-c2ccncc2)c1)C(=O)Oc1ccccc1Cc1ccccc1	MPTP block 90 (no result: GRIN3A LBD mod, rCAG RNA binder) | Rh123 counter 114
COc1ccc(CN2Cc3cc(N4CCCCC4)ccc3-n3nncc3C2)cc1	none (no result: GRIN3A LBD mod)
Cc1cc(S(=O)(=O)NC(C)C)ccc1OCC(=O)N1CCN(Cc2ccc3c(c2)OCO3)CC1	none
O=c1[nH]c2ccccc2n1C1CCN(CCCC(c2ccc(F)cc2)c2ccc(F)cc2)CC1	MPTP block 88 | Rh123 counter inactive
OC(c1cccc(Cl)c1)(c1cccc(Cl)c1)C1CN2CCC1CC2 (stereo not drawn)	MPTP block 72 | Rh123 counter inactive
CN1CCCC1CCOC(C)(c1ccccc1)c1ccc(Cl)cc1 (stereo not drawn)	MPTP block 81 | Rh123 counter inactive | MPTP abs DR 6.1 | MPTP counter DR inactive
Cc1cc(OCC(=O)O)c2c3c(c(=O)oc2c1)CCCC3	none
CCOc1cc(CNCCc2c[nH]c3ccccc23)cc(Cl)c1OC	MPTP block 95 | Rh123 counter inactive | MPTP abs DR 3.4 | MPTP counter DR 18
CCCCn1c(O)c(C(CC)=NCc2ccc3c(c2)OCO3)c(=O)[nH]c1=O	MPTP block 68 | Rh123 counter 27
Oc1c(Cl)cccc1Cc1cc(Cl)cc(Cl)c1O	GRIN3A LBD mod 12, rCAG RNA binder 59, MPTP block 81 | Rh123 counter 64 | rCAG bind conf 62 | dCAG dye counter 16 | dCAG dye DR inactive
